Screening results (PubChem BioAssay)
EBNA-1 inh: EBNA-1 DNA-binding inhibitors, primary screen, biochemical, fluorescence polarization; inhibition, % at 14.8 µM; 300,000 tested, 0.34% active; in the data active = inhibition above about 28%
LANA DNA inh: inhibitors of KSHV C-LANA binding to DNA, primary screen, biochemical, fluorescence polarization, FAM-LBS DNA, MBP-C-LANA, single point; 340,000 tested, 0.078% active; Kaposi's sarcoma herpesvirus LANA C-terminal domain (residues 932-1162) DNA binding; inhibition, % at 9 µM;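 active = highest replicate inhibition at or above 60% at 9 µM, even if other replicates fall short; inactive = all replicates below 60% inhibition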;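 note: 0% = neutral control wells and 100% = 4 µM acridine orange control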
E coli Lon inh: inhibitors of E. coli Lon protease, primary screen, biochemical, fluorescence polarization; purified E. coli Lon protease; 360,000 tested, 0.42% active; inhibition, % at 7.94 µM; P0A9M0; in the data active = inhibition above about 13%, passing the limit was not always enough;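 note: 0% = enzyme with probe and DMSO and 100% = no enzyme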
Keap1-Nrf2 PPI: Keap1-Nrf2 protein-protein interaction inhibitors, primary screen, biochemical, fluorescence polarization, single point. Kelch-like ECH-associated protein 1 (Homo sapiens), Q14145. Keap1 Kelch-Nrf2 peptide fluorescence polarization, 1536-well. inhibition, % at 9.4 µM. 340,000 tested, 0.15% active; in the data active = inhibition above about 12%;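 note: human Keap1 Kelch domain with fluorescein labeled Nrf2 9mer peptide probe; 0% = neutral control wells and 100% = peptide positive control; higher means more block of Keap1 binding to Nrf2 peptide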
ZTA DNA inh: ZTA (EBV) inhibition in EBNA-1 counter-screen. P03206. ZTA-DNA binding, fluorescence polarization. inhibition, % at 11 µM. 320,000 tested, 0.15% active; in the data active = inhibition above about 33%
Target sequence (P03206 whole entry, looked up): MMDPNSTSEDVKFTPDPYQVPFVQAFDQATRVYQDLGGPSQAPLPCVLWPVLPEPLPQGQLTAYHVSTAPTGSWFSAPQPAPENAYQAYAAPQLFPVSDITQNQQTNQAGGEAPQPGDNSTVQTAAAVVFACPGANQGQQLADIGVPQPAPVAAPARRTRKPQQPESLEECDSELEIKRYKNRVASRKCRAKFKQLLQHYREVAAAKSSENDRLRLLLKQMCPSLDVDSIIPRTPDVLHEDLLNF
EBNA-1 inh conf: EBNA-1 DNA-binding inhibitors, retest, confirmation, biochemical, fluorescence polarization, triplicate | inhibition, % at 14.8 µM | Recombinant EBNA-1 DBD, Cy5-DNA fluorescence polarization | 830 tested, 35% active | shares compounds with EBNA-1 inh;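 active = mean inhibition across replicates above a set limit taken from the earlier primary screen, cut at about 28% in these data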;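 note: plate controls were EBNA-1 protein with DMSO for no effect and wells lacking EBNA-1 for full effect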
ZTA DNA inh trip: EBV Zta DNA binding inhibitors, counter-screen for EBNA-1 inhibitor project, biochemical, fluorescence polarization, triplicate; shares compounds with EBNA-1 inh; Zta-ZRE DNA binding, Cy5 fluorescence polarization; inhibition, % at 11.1 µM; 830 tested, under 10 active; AID 2328, 2010;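 active = mean inhibition over triplicates above a set limit taken from the primary EBNA-1 screen, cut at about 37% in these data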;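 note: purified full length Zta protein with Cy5 labeled ZRE DNA probe; 0% = Zta with DMSO and 100% = wells lacking Zta protein; inhibitors lower polarization by freeing the labeled DNA probe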
* marks the source's active call; other numbers are inactive results; nt = no result given; + = active, no number. In the library only some 0.85% were active in any assay of this set; here they are far more common.

SMILES	EBNA-1 inh	LANA DNA inh	E coli Lon inh	Keap1-Nrf2 PPI	ZTA DNA inh	EBNA-1 inh conf	ZTA DNA inh trip
CCN(CC)c1ccc(N=Cc2c(C)[nH]c3ccccc23)cc1	199*	-2	5	-7	188*	nt	nt
O=C1CSC2=NCN(c3ccc4c(c3)OCO4)CN12	-6	0	9	-5	7	nt	nt
COc1ccc(NC(=O)CSc2nc3ccccc3nc2N2CCCC2)cc1	4	1	-1	1	3	nt	nt
O=C(CSc1nc2ccccc2c(=O)n1-c1ccccc1)c1cccc([N+](=O)[O-])c1	32*	0	-14	0	6	27	0
COc1ccc(NC(=S)Nc2cc(-c3ccccc3)[nH]n2)cc1Cl	36*	-1	-8	5	-22	-5	-8
O=C1NC(c2ccc(Br)cc2)Nc2ccccc21 (centres undefined)	-2	107*	-2	-6	5	nt	nt
Cc1ccccc1OCc1nnc(SCC(=O)Nc2ccc3nc(SCC(=O)Nc4ccccc4)sc3c2)n1C	44*	0	-13	-3	-16	43*	12
COc1ccc(-c2cn(Cc3ccc(C(=O)c4ccccc4)cc3)nn2)cc1	28*	nt	nt	nt	-19	0	15
CC(=O)N1N=C(c2ccc(C)cc2)CC1c1ccco1 (centres undefined)	-10	1	5	-7	3	nt	nt
O=C(CCN1C(=O)/C(=C/c2cccs2)SC1=S)NC1=NCCS1	34*	-1	1	1	-4	0	-5
C/C(=C\c1ccccc1)C1Nc2cccc3cccc(c23)N1	nt	nt	nt	nt	3	nt	nt
NC(=O)c1cccc(NC(=O)Nc2ccc(Cl)cc2)c1	38*	0	1	-7	7	7	5
CC(=O)N1c2ccc(S(=O)(=O)N(C)C3CCCCC3)cc2CC1C (centres undefined)	8	0	-3	0	6	nt	nt
CN=C1SC(CC(=O)Nc2c(C)cccc2C)C(=O)N1/N=C/c1cccs1 (centres undefined)	36*	0	-2	4	4	5	-5
Cc1cc(C(=O)O)ccc1-n1c(C)cc(C=C2C(=O)c3ccccc3C2=O)c1C	-1	0	-18	-4	9	nt	nt
O=C1c2cccc3c([N+](=O)[O-])ccc(c23)C(=O)N1c1ccc(Cl)cn1	3	5	65*	-2	5	nt	nt
COc1ccc2oc(C(=O)OCC(=O)Nc3cc(S(=O)(=O)N4CCOCC4)ccc3C)c(C)c2c1	62*	0	-5	-2	4	107*	0
Cc1c(C=O)c(=O)n(-c2ccccc2)n1C	+	1	4	-3	+	nt	nt
O=C(Nc1nnc(CC(c2ccccc2)c2ccccc2)s1)c1ccco1	37*	1	7	-1	-13	18	5
CCOc1ccc(-n2c(=O)c3sccc3n(CC(=O)Nc3cccc(OC)c3)c2=O)cc1	52*	0	-7	-8	-5	31*	-3
Cc1ccccc1Nc1nc(N)nc(CSc2nc3ccccc3c(=O)n2CCCO)n1	42*	0	1	-3	9	-2	6
CCOc1ccc(C(C)=O)cc1COC(=O)CCc1cc(OC)c(OC)c(OC)c1	-5	-2	3	-4	-10	nt	nt
Cc1nn(-c2ccccc2)c(N2CCCC2)c1/C=N/NC(=S)Nc1ccc(F)cc1	0	1	10	0	-13	nt	nt
Cc1c2ccccc2cc[n+]1CCCS(=O)(=O)[O-]	6	1	-4	-7	-6	nt	nt
COc1ccc(Nc2nc(Cl)nc(NCc3ccco3)n2)c(OC)c1	29*	-1	1	3	1	15	-6
SMILES	EBNA-1 inh	LANA DNA inh	E coli Lon inh	Keap1-Nrf2 PPI	ZTA DNA inh	EBNA-1 inh conf	ZTA DNA inh trip
CCNC(=S)N/N=C/c1c(C)nn(-c2cccc(Cl)c2)c1Cl	57*	-1	7	-6	12	48*	0
COc1cc(CC(=O)Nc2sc3c(c2C(N)=O)CCCC3)cc(OC)c1OC	49*	-1	2	-6	4	23	17
CCc1ccc(C(=O)NNC(=O)c2cccc(S(=O)(=O)N3CCN(C)CC3)c2)cc1	nt	1	-2	2	nt	nt	nt
Cc1cccc(-c2noc(CCC(=O)Nc3ccc(C(N)=O)cc3)n2)c1	76*	nt	-1	nt	0	39*	-7
Cc1ccc(C)c(OCCC(=O)OCC(=O)NCCc2ccc(S(N)(=O)=O)cc2)c1	9	2	12	-4	2	nt	nt
COC(=O)C1=C(C(=O)OC)C(C(=O)OC)N2C=CC=CC2=C1C(=O)OC (centres undefined)	nt	nt	-5	nt	nt	nt	nt
CC(C)n1c(=O)n(CC(=O)NCC2CCCO2)c(=O)c2c3c(sc21)COC(C)(C)C3 (centres undefined)	6	1	11	-2	9	nt	nt
O=C1CCCC2=C1Sc1ccc(Cl)cc1N2	-4	4	18	-13	-5	nt	nt
CC(=O)Nc1ccc(NC(=O)CSc2ccc(-c3ccc4c(c3)OCO4)nn2)cc1	49*	-1	23	-2	6	24	3
O=C1c2ccccc2C(c2nnnn2-c2ccc3c(c2)OCCO3)N1Cc1ccco1 (centres undefined)	nt	nt	4	nt	nt	nt	nt
Cc1ccc(S(=O)(=O)N2C[C@@H]3CCCC[C@@H]3[C@@H](C)[C@H]2c2cn(Cc3ccccc3)c3ncccc23)cc1	nt	-1	-5	6	nt	nt	nt
CCCS(=O)(=O)NC(=O)C1(C)CCCN(C(=O)c2ccc3ccccc3c2)C1 (centres undefined)	nt	nt	-3	nt	nt	nt	nt
CNS(=O)(=O)c1cccc(C(=O)OCC(=O)Nc2ccc(-c3nc4ccc(C)cc4s3)cc2)c1	103*	-1	-3	0	23	81*	26
CCc1nnc(NC(=O)CSc2ccc(-c3nc4ccccc4[nH]3)cn2)s1	58*	0	9	2	14	53*	0
CCOC(=O)Cn1c(=O)oc2cc(S(=O)(=O)NCc3cccs3)ccc21	7	0	5	-6	-2	nt	nt
CCCCNCCOCCOc1ccccc1-c1ccccc1	34*	3	-4	2	-4	nt	nt
O=S(=O)(NCc1ccccc1)c1ccc(S(=O)(=O)N(Cc2cccs2)CC2CCCO2)cc1 (centres undefined)	35*	1	-2	-1	17	27	20
